{
  "source": "PubChem BioAssay (NCI)",
  "experiment_in_all_cases": "NCI-60 one-dose screen, 48 h (100 = growth as untreated, 0 = no growth, -100 = all killed)",
  "key": {"EKVX NSCLC": {"test_system": "EKVX NSCLC", "details": "10 µM unless noted"}, "SN12C renal": {"test_system": "SN12C renal", "details": "10 µM unless noted"}, "UO-31 renal": {"test_system": "UO-31 renal"}, "ACHN renal": {"test_system": "ACHN renal"}, "CAKI-1 renal": {"test_system": "CAKI-1 renal"}, "A498 renal": {"test_system": "A498 renal"}, "CCRF-CEM leukemia": {"test_system": "CCRF-CEM leukemia", "details": "10 µM unless noted"}, "MOLT-4 leukemia": {"test_system": "MOLT-4 leukemia"}, "TK-10 renal": {"test_system": "TK-10 renal", "details": "10 µM unless noted"}},
  "note": "About 83,000 compounds went through this panel and 20% of them were active in at least one assay; those are over-represented in the sample as a whole.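 Compound tested at a single concentration for 48 hours in 96-well plates; a percent growth value below 10 was scored as active.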 A number with no mark means an inactive call. The source made the active and inactive calls.",
  "data": [
    {"smiles": "CCC(c1cccc(O)c1)C(CC)c1cccc(O)c1", "note": "(stereo not given)", "values": [
      {"measurement": "growth", "setting": "EKVX NSCLC", "value": 64.1, "unit": "%"},
      {"measurement": "growth", "setting": "SN12C renal", "value": 68.5, "unit": "%"},
      {"measurement": "growth", "setting": "UO-31 renal; 10 µM unless noted", "value": 64.1, "unit": "%"},
      {"measurement": "growth", "setting": "ACHN renal; 10 µM unless noted", "value": 75.1, "unit": "%"},
      {"measurement": "growth", "setting": "CAKI-1 renal; 10 µM unless noted", "value": 66.4, "unit": "%"},
      {"measurement": "growth", "setting": "A498 renal; 10 µM unless noted", "value": 70.8, "unit": "%"},
      {"measurement": "growth", "setting": "CCRF-CEM leukemia", "value": 49.8, "unit": "%"},
      {"measurement": "growth", "setting": "MOLT-4 leukemia; 10 µM unless noted", "value": 33.7, "unit": "%"}
    ]},
    {"smiles": "CN(C)C(=O)c1ccc(SC(=S)NCc2ccccc2)cc1", "values": [
      {"measurement": "growth", "setting": "EKVX NSCLC", "value": "69.5% [100 µM]"},
      {"measurement": "growth", "setting": "UO-31 renal; 10 µM", "value": 93.2, "unit": "%"},
      {"measurement": "growth", "setting": "UO-31 renal; 100 µM", "value": "-67.4% (active)"},
      {"measurement": "growth", "setting": "TK-10 renal", "value": "-4.78% [100 µM] (active)"},
      {"measurement": "growth", "setting": "ACHN renal; 10 µM", "value": 103, "unit": "%"},
      {"measurement": "growth", "setting": "ACHN renal; 100 µM", "value": "-56.9% (active)"},
      {"measurement": "growth", "setting": "CAKI-1 renal; 10 µM", "value": 102, "unit": "%"},
      {"measurement": "growth", "setting": "CAKI-1 renal; 100 µM", "value": 11.2, "unit": "%"},
      {"measurement": "growth", "setting": "A498 renal; 10 µM", "value": 114, "unit": "%"},
      {"measurement": "growth", "setting": "A498 renal; 100 µM", "value": 96.1, "unit": "%"},
      {"measurement": "growth", "setting": "CCRF-CEM leukemia", "value": "0.435% [100 µM] (active)"},
      {"measurement": "growth", "setting": "MOLT-4 leukemia; 10 µM", "value": 111, "unit": "%"},
      {"measurement": "growth", "setting": "MOLT-4 leukemia; 100 µM", "value": "3.1% (active)"}
    ]},
    {"smiles": "O=C(Nc1ccccc1)c1cc(Cl)ccc1O", "values": [
      {"measurement": "growth", "setting": "EKVX NSCLC", "value": 88.2, "unit": "%"},
      {"measurement": "growth", "setting": "SN12C renal", "value": 61.8, "unit": "%"},
      {"measurement": "growth", "setting": "UO-31 renal; 10 µM unless noted", "value": 49.7, "unit": "%"},
      {"measurement": "growth", "setting": "ACHN renal; 10 µM unless noted", "value": 57.3, "unit": "%"},
      {"measurement": "growth", "setting": "CAKI-1 renal; 10 µM unless noted", "value": 49.6, "unit": "%"},
      {"measurement": "growth", "setting": "A498 renal; 10 µM unless noted", "value": "-4.6% (active)"},
      {"measurement": "growth", "setting": "CCRF-CEM leukemia", "value": 68, "unit": "%"},
      {"measurement": "growth", "setting": "MOLT-4 leukemia; 10 µM unless noted", "value": 77.2, "unit": "%"}
    ]},
    {"smiles": "Cc1cc(C(C)(CC(C)C)c2ccc(O)c(C)c2)ccc1O", "values": [
      {"measurement": "growth", "setting": "EKVX NSCLC", "value": 89.5, "unit": "%"},
      {"measurement": "growth", "setting": "UO-31 renal; 10 µM unless noted", "value": 84.6, "unit": "%"},
      {"measurement": "growth", "setting": "ACHN renal; 10 µM unless noted", "value": 83.3, "unit": "%"},
      {"measurement": "growth", "setting": "CAKI-1 renal; 10 µM unless noted", "value": 73.3, "unit": "%"},
      {"measurement": "growth", "setting": "A498 renal; 10 µM unless noted", "value": 101, "unit": "%"},
      {"measurement": "growth", "setting": "CCRF-CEM leukemia", "value": 92, "unit": "%"},
      {"measurement": "growth", "setting": "MOLT-4 leukemia; 10 µM unless noted", "value": 80.8, "unit": "%"}
    ]},
    {"smiles": "COC(=O)c1nc(=S)[nH]c(C(=O)OC)c1C(=O)c1ccccn1", "values": [
      {"measurement": "growth", "setting": "EKVX NSCLC", "value": 34.9, "unit": "%"},
      {"measurement": "growth", "setting": "SN12C renal", "value": 39.1, "unit": "%"},
      {"measurement": "growth", "setting": "UO-31 renal; 10 µM unless noted", "value": 11.7, "unit": "%"},
      {"measurement": "growth", "setting": "TK-10 renal", "value": 47.6, "unit": "%"},
      {"measurement": "growth", "setting": "ACHN renal; 10 µM unless noted", "value": 10.2, "unit": "%"},
      {"measurement": "growth", "setting": "CAKI-1 renal; 10 µM unless noted", "value": 15, "unit": "%"},
      {"measurement": "growth", "setting": "A498 renal; 10 µM unless noted", "value": 145, "unit": "%"},
      {"measurement": "growth", "setting": "CCRF-CEM leukemia", "value": 10.7, "unit": "%"},
      {"measurement": "growth", "setting": "MOLT-4 leukemia; 10 µM unless noted", "value": "2.29% (active)"}
    ]},
    {"smiles": "S=C(NCCNC(=S)[S][Sn]([c]1ccccc1)([c]1ccccc1)[c]1ccccc1)[S][Sn]([c]1ccccc1)([c]1ccccc1)[c]1ccccc1", "values": [
      {"measurement": "growth", "setting": "EKVX NSCLC", "value": "-91.4% (active)"},
      {"measurement": "growth", "setting": "SN12C renal", "value": "-79.7% (active)"},
      {"measurement": "growth", "setting": "UO-31 renal; 10 µM unless noted", "value": "-100% (active)"},
      {"measurement": "growth", "setting": "TK-10 renal", "value": "-100% (active)"},
      {"measurement": "growth", "setting": "ACHN renal; 10 µM unless noted", "value": "-100% (active)"},
      {"measurement": "growth", "setting": "CAKI-1 renal; 10 µM unless noted", "value": "-71.3% (active)"},
      {"measurement": "growth", "setting": "CCRF-CEM leukemia", "value": "-35.3% (active)"},
      {"measurement": "growth", "setting": "MOLT-4 leukemia; 10 µM unless noted", "value": "-32.8% (active)"}
    ]},
    {"smiles": "O=C1N[C@H]2[C@H](CS[C@H]2CCCCC(=O)N(CCP(c2ccccc2)c2ccccc2)CCP(c2ccccc2)c2ccccc2)N1", "values": [
      {"measurement": "growth", "setting": "EKVX NSCLC", "value": 75.3, "unit": "%"},
      {"measurement": "growth", "setting": "SN12C renal", "value": 94.4, "unit": "%"},
      {"measurement": "growth", "setting": "UO-31 renal; 10 µM unless noted", "value": 77.3, "unit": "%"},
      {"measurement": "growth", "setting": "TK-10 renal", "value": 97.4, "unit": "%"},
      {"measurement": "growth", "setting": "ACHN renal; 10 µM unless noted", "value": 95.7, "unit": "%"},
      {"measurement": "growth", "setting": "CAKI-1 renal; 10 µM unless noted", "value": 99.2, "unit": "%"},
      {"measurement": "growth", "setting": "A498 renal; 10 µM unless noted", "value": 94.2, "unit": "%"},
      {"measurement": "growth", "setting": "CCRF-CEM leukemia", "value": 62.7, "unit": "%"},
      {"measurement": "growth", "setting": "MOLT-4 leukemia; 10 µM unless noted", "value": 82.8, "unit": "%"}
    ]},
    {"smiles": "N#CSCc1ccc(CSC#N)c(Cl)c1", "values": [
      {"measurement": "growth", "setting": "EKVX NSCLC", "value": 90.9, "unit": "%"},
      {"measurement": "growth", "setting": "SN12C renal", "value": 50.5, "unit": "%"},
      {"measurement": "growth", "setting": "UO-31 renal; 10 µM unless noted", "value": 36.7, "unit": "%"},
      {"measurement": "growth", "setting": "TK-10 renal", "value": 94.3, "unit": "%"},
      {"measurement": "growth", "setting": "ACHN renal; 10 µM unless noted", "value": 56.5, "unit": "%"},
      {"measurement": "growth", "setting": "CAKI-1 renal; 10 µM unless noted", "value": 41.7, "unit": "%"},
      {"measurement": "growth", "setting": "A498 renal; 10 µM unless noted", "value": 91.9, "unit": "%"},
      {"measurement": "growth", "setting": "CCRF-CEM leukemia", "value": 19.3, "unit": "%"},
      {"measurement": "growth", "setting": "MOLT-4 leukemia; 10 µM unless noted", "value": 28.9, "unit": "%"}
    ]},
    {"smiles": "Cc1c2ccccc2c(C)c2c1ccc1ccccc12", "values": [
      {"measurement": "growth", "setting": "EKVX NSCLC", "value": 88.7, "unit": "%"},
      {"measurement": "growth", "setting": "SN12C renal", "value": 94.3, "unit": "%"},
      {"measurement": "growth", "setting": "UO-31 renal; 10 µM unless noted", "value": 80.3, "unit": "%"},
      {"measurement": "growth", "setting": "TK-10 renal", "value": 111, "unit": "%"},
      {"measurement": "growth", "setting": "ACHN renal; 10 µM unless noted", "value": 97.2, "unit": "%"},
      {"measurement": "growth", "setting": "CAKI-1 renal; 10 µM unless noted", "value": 89, "unit": "%"},
      {"measurement": "growth", "setting": "A498 renal; 10 µM unless noted", "value": 81.1, "unit": "%"},
      {"measurement": "growth", "setting": "CCRF-CEM leukemia", "value": 88.9, "unit": "%"},
      {"measurement": "growth", "setting": "MOLT-4 leukemia; 10 µM unless noted", "value": 71.1, "unit": "%"}
    ]}
  ]
}
